Laboratory results from PubChem BioAssay (EPA / NIEHS).
“And” between values parts separate entries of the source, which are not always exact repeats. Equal values may be shown once. Results filed as inconclusive are left out. The source made the active and inactive calls. The calls were made as follows, unless noted: active = hit-call score of the fitted dose curve at least 0.9, where 1 is the maximum; inactive = score below 0.9.

Experiments:
[1] = molecular target: Myc proto-oncogene protein (Homo sapiens) (UniProt P01106); test: ATG_Myc_CIS: Attagene CIS-FACTORIAL HepG2 Assay for human Myelocytomatosis (Myc) Proto-Oncogene Transcription Factor (AID 2282990); conditions: HepG2, Attagene cis-reporter transcription factor activity; actives raise or lower the signal
Method in brief: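 After 24 h chemical treatment of HepG2 cells carrying multiplexed cis-regulated reporter constructs, reporter transcripts quantified by RT-PCR and capillary electrophoresis of fluorescent fragments. Gain or loss fitted against DMSO baseline.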

[2] = ATG_NF_kB_CIS: Attagene CIS-FACTORIAL HepG2 Assay for human Nuclear Factor Kappa B (NF-kB) (AID 2282991); conditions: HepG2 Attagene cis-factorial NF-kB reporter mRNA; actives raise or lower the signal
Method in brief: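 Fluorescence of labelled RT-PCR products separated by capillary electrophoresis gives reporter mRNA levels from transfected HepG2 cells exposed 24 h; values are fitted in both directions relative to DMSO.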

[3] = ATG_NRF2_ARE_CIS: Attagene CIS-FACTORIAL HepG2 Assay for human Nuclear Factor Erythroid 2 Related Factor 2 (NFR2) response to Antioxidant Response Elements (ARE) (AID 2282992); conditions: HepG2 Attagene ARE/NRF2 reporter, transcription factor activity; actives raise or lower the signal
Method in brief: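 HepG2 cells transiently transfected with multiplexed cis-regulated reporter transcription units measure endogenous transcription factor activity. Reporter mRNA at 24 h is quantified by RT-PCR, fluorescent labelling and capillary electrophoresis, with bidirectional fitting relative to DMSO.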

[4] = ATG_Oct_MLP_CIS: Attagene CIS-FACTORIAL HepG2 Assay for human Octamer-Binding Transcription Factor (Oct) (AID 2282993); conditions: HepG2 Attagene cis-factorial Oct reporter, mRNA; actives raise or lower the signal
Method in brief: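 Readout is reporter transcript level from RT-PCR with fluorescent primer extension and capillary electrophoresis, fitted in both directions against DMSO. Transfected HepG2 reporter units report endogenous factor activity after 24 h dosing.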

[5] = molecular target: Cellular tumor antigen p53 (Homo sapiens) (UniProt P04637); test: ATG_p53_CIS: Attagene CIS-FACTORIAL HepG2 Assay for human p53 Transcription Factor (AID 2282994); conditions: HepG2 p53 cis-element reporter, Attagene mRNA; actives raise or lower the signal
Method in brief: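 HepG2 cells transiently transfected with multiplexed cis-regulated reporter transcription units read endogenous TF activity. After 24 h compound exposure, reporter mRNA was quantified by RT-PCR, fluorescent labelling, HpaI digestion and capillary electrophoresis; bidirectional fits versus DMSO baseline.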

[6] = BSK_3C_TissueFactor: BioMAP Diversity Plus: 3C Assay for Tissue Factor Biomarker Activity (AID 2282997); conditions: BioMAP 3C HUVEC, tissue factor biomarker readout; actives raise or lower the signal
Method in brief: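 Values derive from bidirectional curve fitting against DMSO of Tissue Factor ELISA signals, taken 24 h after dosing primary human umbilical vein endothelial cells.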

[7] = BSK_3C_uPAR: BioMAP Diversity Plus: 3C Assay for Urokinase-type plasminogen activator receptor (uPAR) Biomarker Activity (AID 2282998); conditions: BioMAP 3C HUVEC, uPAR biomarker ELISA; actives raise or lower the signal
Method in brief: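 Cell-surface uPAR on HUVEC (3C system) read by ELISA at 24 h post-treatment, with DMSO as baseline and fitting in both directions. Parallel cultures stained with SRB to flag overt cytotoxicity.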

[8] = BSK_3C_VCAM1: BioMAP Diversity Plus: 3C Assay for Vascular cell adhesion molecule 1 (VCAM1) Biomarker Activity (AID 2282999); conditions: BioMAP 3C HUVEC, VCAM1 ELISA, cytokine-stimulated; actives raise or lower the signal
Method in brief: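 Endothelial cells from human umbilical vein are treated with test chemical. At 24 h, VCAM-1 is measured by ELISA, and responses in either direction are fitted relative to DMSO.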

[9] = BSK_4H_Eotaxin3: BioMAP Diversity Plus: 4H Assay for Eotaxin 3 Biomarker Activity (AID 2283000); conditions: primary human endothelial cells (HUVEC); actives raise or lower the signal
Method in brief: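 Endothelial primary cells (human umbilical vein) exposed to compound for 24 h. ELISA detection of Eotaxin-3.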

[10] = molecular target: human Peroxisome Proliferator-activated Receptor alpha (PPARa), PPARA (gene 5465) (UniProt Q07869); test: ATG_PPARa_TRANS: Attagene TRANS-FACTORIAL HepG2 Assay for human Peroxisome Proliferator-activated Receptor alpha (PPARa) (AID 2283001; active = hit-call score of the fitted dose curve at least 0.9, where 1 is the maximum;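 as to AC50: potency for gain of reporter signal over DMSO so agonist or activator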)
Method in brief: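 Reporter transcripts from GAL4-UAS units in transfected HepG2 were quantified 24 h after dosing. Detection used reverse transcription, PCR, fluorescent primer extension and capillary electrophoresis, with DMSO as baseline.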

[11] = molecular target: human Peroxisome Proliferator-activated Receptor delta (PPARd), PPARD (gene 5467) (UniProt Q03181); test: ATG_PPARd_TRANS: Attagene TRANS-FACTORIAL HepG2 Assay for human Peroxisome Proliferator-activated Receptor delta (PPARd) (AID 2283002; active = hit-call score of the fitted dose curve at least 0.9, where 1 is the maximum)
Method in brief: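 Read-out is induced reporter mRNA, quantified by RT-PCR with fluorescent labelling and capillary electrophoresis after 24 h dosing. Cells are HepG2 transiently carrying multiple GAL4-UAS reporter units driven by exogenous NR-GAL4 chimeras; DMSO serves as baseline.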

[12] = read-out: Intercellular Adhesion Molecule 1 (ICAM1), ICAM1 (gene 3383); test: BSK_3C_ICAM1: BioMAP Diversity Plus: 3C Assay for Intercellular Adhesion Molecule 1 (ICAM1) Biomarker Activity (AID 2283003); conditions: primary human endothelial cells (HUVEC); actives raise or lower the signal
Method in brief: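 Human vascular endothelial primary cells, 3C conditions, 24 h treatment. ICAM-1 by ELISA.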

[13] = BSK_3C_Proliferation: Cell Proliferation Assessment in the BioMAP Diversity Plus: 3C Assay (AID 2283006); conditions: primary human endothelial cells (HUVEC);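 as to AC50: potency may reflect either rise or fall in cell number versus DMSO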
Method in brief: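 Proliferation of human vascular endothelial primary cells after 48 h dosing, quantified as SRB-stained protein at 560 nm relative to DMSO.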

[14] = molecular target: Peroxisome proliferator-activated receptor gamma (Homo sapiens) (UniProt P37231); test: ATG_PPARg_TRANS: Attagene TRANS-FACTORIAL HepG2 Assay for human Peroxisome Proliferator-activated Receptor-gamma (PPARg) (AID 2283007; active = hit-call score of the fitted dose curve at least 0.9, where 1 is the maximum)
Method in brief: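 Twenty-four hours after chemical dosing of transiently transfected HepG2 cells, isolated RNA was converted to cDNA, reporter sequences amplified and 6-FAM-labelled, then HpaI-digested and analysed by capillary electrophoresis. Signal increase against DMSO was fitted.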

[15] = molecular target: Nuclear receptor subfamily 1 group I member 2 (Homo sapiens) (UniProt O75469); test: ATG_PXR_TRANS: Attagene TRANS-FACTORIAL HepG2 Assay for human Pregnane X Receptor (PXR) (AID 2283008; active = hit-call score of the fitted dose curve at least 0.9, where 1 is the maximum)
Method in brief: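 HepG2 cells transiently transfected with multiple reporter units, here a PXR-GAL4 chimera driving a GAL4-UAS reporter; 24 h compound exposure. Reporter mRNA measured by RT-PCR, FAM labelling and capillary electrophoresis; gain of signal fitted against DMSO baseline.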

[16] = molecular target: human Retinoic Acid Receptor gamma (RARg), RARG (gene 5916) (UniProt P13631); test: ATG_RARg_TRANS: Attagene TRANS-FACTORIAL HepG2 Assay for human Retinoic Acid Receptor gamma (RARg) (AID 2283009; active = hit-call score of the fitted dose curve at least 0.9, where 1 is the maximum)
Method in brief: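 HepG2, RARg-GAL4 TRANS system, 24 h exposure; reporter mRNA by RT-PCR + CE fluorescence; increase over DMSO.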

[17] = molecular target: human Retinoic Acid Receptor beta (RARb), RARB (gene 5915) (UniProt P10826); test: ATG_RARb_TRANS: Attagene TRANS-FACTORIAL HepG2 Assay for human Retinoic Acid Receptor beta (AID 2283004; active = hit-call score of the fitted dose curve at least 0.9, where 1 is the maximum)
Method in brief: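 HepG2, transient MRTU transfection, NR–Gal4 chimera, 24 h treatment; RT-PCR plus CE fluorescence detection of reporter mRNA; gain of signal vs DMSO.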

[18] = molecular target: Retinoic acid receptor alpha (Homo sapiens) (UniProt P10276); test: ATG_RARa_TRANS: Attagene TRANS-FACTORIAL HepG2 Assay for human Retinoic Acid Receptor alpha (RARa) (AID 2283005; active = hit-call score of the fitted dose curve at least 0.9, where 1 is the maximum)
Method in brief: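 Reporter transcripts, measured by RT-PCR with fluorescent labeling and capillary electrophoresis after 24 h dosing, reflect activity of an exogenous human RARa–GAL4 fusion in transiently transfected HepG2. Fitted for increase relative to DMSO.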

[19] = molecular target: human RAR-related Orphan Receptor beta (RORb), RORB (gene 6096) (UniProt Q92753); test: ATG_RORb_TRANS: Attagene TRANS-FACTORIAL HepG2 Assay for human RAR-related Orphan Receptor beta (RORb) (AID 2283010; active = hit-call score of the fitted dose curve at least 0.9, where 1 is the maximum)
Method in brief: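 In this TRANS-format test, human HepG2 cells express chimeric NR-Gal4 fusion proteins driving GAL4-UAS reporters. After 24 h dosing, reporter transcripts are measured by fluorescent RT-PCR/capillary electrophoresis, with DMSO as negative control.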

[20] = molecular target: human RAR-related Orphan Receptor gamma (RORg), RORC (gene 6097) (UniProt P51449); test: ATG_RORg_TRANS: Attagene TRANS-FACTORIAL HepG2 Assay for human RAR-related Orphan Receptor gamma (RORg) (AID 2283011; active = hit-call score of the fitted dose curve at least 0.9, where 1 is the maximum)
Method in brief: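 Activity is scored as increase in GAL4-UAS reporter mRNA over DMSO, detected by fluorescent RT-PCR and capillary electrophoresis in HepG2 cells transiently expressing a RORg-Gal4 chimera, 24 h after dosing.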

Measured: AC50

human Peroxisome Proliferator-activated Receptor delta (PPARd), PPARD (gene 5467), sequence (Q03181 whole entry, looked up, the tested form may be a part): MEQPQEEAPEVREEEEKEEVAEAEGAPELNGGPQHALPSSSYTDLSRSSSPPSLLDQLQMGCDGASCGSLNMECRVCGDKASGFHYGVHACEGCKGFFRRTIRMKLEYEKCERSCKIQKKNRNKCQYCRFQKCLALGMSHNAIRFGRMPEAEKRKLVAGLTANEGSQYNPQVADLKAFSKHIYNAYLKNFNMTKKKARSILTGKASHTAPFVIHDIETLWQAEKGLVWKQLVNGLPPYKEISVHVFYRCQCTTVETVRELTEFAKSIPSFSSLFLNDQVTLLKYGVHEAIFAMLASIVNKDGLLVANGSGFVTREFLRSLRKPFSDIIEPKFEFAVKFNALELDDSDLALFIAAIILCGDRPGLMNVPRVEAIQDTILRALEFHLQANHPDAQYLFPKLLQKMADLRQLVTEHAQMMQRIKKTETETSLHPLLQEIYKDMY
Nuclear receptor subfamily 1 group I member 2 (Homo sapiens), sequence (O75469 whole entry, looked up, the tested form may be a part): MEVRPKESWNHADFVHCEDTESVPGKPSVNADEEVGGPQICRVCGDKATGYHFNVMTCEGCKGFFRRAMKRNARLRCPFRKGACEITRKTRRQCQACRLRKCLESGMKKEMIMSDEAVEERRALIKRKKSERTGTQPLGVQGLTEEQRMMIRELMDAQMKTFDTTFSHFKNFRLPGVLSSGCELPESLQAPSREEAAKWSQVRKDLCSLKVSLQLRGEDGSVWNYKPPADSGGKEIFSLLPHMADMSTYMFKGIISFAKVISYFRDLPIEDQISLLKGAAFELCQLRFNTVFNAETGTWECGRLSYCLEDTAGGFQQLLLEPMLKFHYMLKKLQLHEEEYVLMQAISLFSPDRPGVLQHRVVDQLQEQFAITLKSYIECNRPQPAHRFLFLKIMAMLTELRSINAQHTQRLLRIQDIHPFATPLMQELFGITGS
human Retinoic Acid Receptor gamma (RARg), RARG (gene 5916), sequence (P13631 whole entry, looked up, the tested form may be a part): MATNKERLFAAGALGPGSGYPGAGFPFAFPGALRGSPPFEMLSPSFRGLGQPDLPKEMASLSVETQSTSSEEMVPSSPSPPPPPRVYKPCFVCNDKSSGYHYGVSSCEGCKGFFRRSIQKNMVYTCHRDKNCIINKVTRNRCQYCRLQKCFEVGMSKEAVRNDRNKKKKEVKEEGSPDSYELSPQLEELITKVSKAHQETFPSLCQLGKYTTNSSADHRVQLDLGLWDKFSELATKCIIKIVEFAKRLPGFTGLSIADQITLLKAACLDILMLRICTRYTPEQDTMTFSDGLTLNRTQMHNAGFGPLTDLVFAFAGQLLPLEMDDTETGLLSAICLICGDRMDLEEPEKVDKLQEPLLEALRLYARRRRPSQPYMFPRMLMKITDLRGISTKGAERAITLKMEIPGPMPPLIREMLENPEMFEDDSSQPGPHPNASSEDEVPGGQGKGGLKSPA
Myc proto-oncogene protein (Homo sapiens), sequence (P01106 whole entry, looked up, the tested form may be a part): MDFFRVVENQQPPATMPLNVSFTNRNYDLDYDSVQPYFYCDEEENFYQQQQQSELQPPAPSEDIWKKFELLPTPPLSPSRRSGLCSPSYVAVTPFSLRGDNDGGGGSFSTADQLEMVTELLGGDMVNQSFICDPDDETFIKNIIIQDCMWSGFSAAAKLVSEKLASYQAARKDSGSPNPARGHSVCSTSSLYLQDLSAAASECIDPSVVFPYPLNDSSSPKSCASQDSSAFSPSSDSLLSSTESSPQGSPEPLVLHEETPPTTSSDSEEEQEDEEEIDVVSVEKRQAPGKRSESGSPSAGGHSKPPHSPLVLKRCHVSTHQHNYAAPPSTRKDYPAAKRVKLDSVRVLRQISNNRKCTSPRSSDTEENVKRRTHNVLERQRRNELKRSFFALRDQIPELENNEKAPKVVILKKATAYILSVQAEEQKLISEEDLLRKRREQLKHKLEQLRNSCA
human Retinoic Acid Receptor beta (RARb), RARB (gene 5915), sequence (P10826 whole entry, looked up, the tested form may be a part): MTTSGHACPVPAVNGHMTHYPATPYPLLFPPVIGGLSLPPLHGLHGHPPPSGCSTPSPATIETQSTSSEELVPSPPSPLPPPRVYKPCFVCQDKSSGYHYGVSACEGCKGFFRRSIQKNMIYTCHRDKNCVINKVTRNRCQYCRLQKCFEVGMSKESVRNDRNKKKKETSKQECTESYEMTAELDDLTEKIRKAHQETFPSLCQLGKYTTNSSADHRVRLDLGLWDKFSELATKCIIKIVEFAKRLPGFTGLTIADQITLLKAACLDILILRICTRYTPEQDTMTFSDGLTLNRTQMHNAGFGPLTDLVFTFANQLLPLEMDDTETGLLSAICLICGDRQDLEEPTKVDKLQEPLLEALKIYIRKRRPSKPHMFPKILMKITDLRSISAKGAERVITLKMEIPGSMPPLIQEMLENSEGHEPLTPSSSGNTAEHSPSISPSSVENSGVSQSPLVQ
Retinoic acid receptor alpha (Homo sapiens), sequence (P10276 whole entry, looked up, the tested form may be a part): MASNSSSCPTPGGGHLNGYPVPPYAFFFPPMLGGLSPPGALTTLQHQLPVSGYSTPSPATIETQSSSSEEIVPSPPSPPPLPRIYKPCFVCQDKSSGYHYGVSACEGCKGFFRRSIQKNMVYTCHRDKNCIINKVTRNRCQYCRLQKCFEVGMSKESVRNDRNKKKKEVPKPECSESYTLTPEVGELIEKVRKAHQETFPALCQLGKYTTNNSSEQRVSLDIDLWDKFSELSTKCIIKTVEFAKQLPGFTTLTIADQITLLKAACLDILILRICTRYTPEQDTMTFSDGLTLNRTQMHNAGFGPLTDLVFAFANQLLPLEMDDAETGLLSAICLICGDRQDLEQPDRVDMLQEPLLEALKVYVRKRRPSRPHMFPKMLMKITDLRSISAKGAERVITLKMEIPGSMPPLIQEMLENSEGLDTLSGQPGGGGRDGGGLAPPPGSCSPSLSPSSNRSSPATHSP
Peroxisome proliferator-activated receptor gamma (Homo sapiens), sequence (P37231 whole entry, looked up): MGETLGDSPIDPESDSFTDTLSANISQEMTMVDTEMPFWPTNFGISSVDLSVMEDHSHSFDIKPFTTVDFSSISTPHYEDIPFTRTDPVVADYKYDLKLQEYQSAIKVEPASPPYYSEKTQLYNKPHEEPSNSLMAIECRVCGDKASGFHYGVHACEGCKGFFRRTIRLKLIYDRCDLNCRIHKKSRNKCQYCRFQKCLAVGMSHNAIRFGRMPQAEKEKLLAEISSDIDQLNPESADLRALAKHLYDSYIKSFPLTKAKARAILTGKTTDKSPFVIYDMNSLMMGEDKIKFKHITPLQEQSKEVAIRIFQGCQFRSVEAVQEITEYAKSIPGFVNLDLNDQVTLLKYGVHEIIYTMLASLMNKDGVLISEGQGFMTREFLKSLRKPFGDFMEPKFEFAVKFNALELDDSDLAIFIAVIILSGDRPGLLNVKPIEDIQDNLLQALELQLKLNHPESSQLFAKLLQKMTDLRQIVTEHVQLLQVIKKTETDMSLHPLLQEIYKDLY
human RAR-related Orphan Receptor beta (RORb), RORB (gene 6096), sequence (Q92753 whole entry, looked up, the tested form may be a part): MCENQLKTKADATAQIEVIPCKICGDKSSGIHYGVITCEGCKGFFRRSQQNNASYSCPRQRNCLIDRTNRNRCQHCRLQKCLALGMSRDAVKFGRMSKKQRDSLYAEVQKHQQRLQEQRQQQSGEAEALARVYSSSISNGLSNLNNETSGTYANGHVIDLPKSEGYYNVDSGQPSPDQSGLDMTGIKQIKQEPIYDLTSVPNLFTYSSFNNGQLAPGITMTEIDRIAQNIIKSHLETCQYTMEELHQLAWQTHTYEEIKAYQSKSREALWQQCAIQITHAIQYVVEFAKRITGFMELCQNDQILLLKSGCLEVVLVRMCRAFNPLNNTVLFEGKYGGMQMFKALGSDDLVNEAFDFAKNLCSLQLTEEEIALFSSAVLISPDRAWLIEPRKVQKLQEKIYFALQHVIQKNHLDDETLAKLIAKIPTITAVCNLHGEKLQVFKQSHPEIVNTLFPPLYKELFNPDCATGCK
human RAR-related Orphan Receptor gamma (RORg), RORC (gene 6097), sequence (P51449 whole entry, looked up, the tested form may be a part): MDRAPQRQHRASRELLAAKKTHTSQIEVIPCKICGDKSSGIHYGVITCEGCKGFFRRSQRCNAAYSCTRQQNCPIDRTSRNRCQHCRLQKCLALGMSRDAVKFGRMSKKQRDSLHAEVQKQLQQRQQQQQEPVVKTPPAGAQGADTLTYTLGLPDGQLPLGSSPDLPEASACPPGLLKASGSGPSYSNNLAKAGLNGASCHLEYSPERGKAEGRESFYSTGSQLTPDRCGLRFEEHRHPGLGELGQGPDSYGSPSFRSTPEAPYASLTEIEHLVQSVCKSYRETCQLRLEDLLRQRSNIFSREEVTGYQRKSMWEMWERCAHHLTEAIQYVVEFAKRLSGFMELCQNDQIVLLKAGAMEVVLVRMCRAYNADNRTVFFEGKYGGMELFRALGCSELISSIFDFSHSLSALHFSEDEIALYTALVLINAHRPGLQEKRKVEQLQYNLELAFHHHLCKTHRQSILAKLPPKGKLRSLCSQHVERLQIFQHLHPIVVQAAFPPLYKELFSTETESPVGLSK
Cellular tumor antigen p53 (Homo sapiens), sequence (P04637 whole entry, looked up): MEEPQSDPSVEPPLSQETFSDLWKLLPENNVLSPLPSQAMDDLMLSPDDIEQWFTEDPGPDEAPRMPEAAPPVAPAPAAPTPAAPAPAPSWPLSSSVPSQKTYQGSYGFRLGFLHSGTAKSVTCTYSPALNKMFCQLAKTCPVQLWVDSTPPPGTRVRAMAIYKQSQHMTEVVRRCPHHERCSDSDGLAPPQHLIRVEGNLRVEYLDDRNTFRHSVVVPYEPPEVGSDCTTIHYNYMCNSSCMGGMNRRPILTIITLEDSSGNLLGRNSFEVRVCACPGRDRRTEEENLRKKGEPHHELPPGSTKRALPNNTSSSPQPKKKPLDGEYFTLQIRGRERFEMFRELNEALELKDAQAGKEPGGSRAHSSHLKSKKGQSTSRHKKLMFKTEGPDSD

CCCCCC(C=O)=Cc1ccccc1
inactive: [1] | [2] | [4] | [11] | [15] | [16]
active: [3] 100 µM | [5] 164 µM | [6] 31.7 µM | [7] 31.5 µM | [8] 33.1 µM | [9] 31 µM | [10] 27.5 µM | [12] 30.9 µM | [13] 30.8 µM | [14] 27.6 µM

O=C1c2ccccc2C(=O)c2c(O)ccc(O)c21
active: [2] 2.27 µM | [3] 4.07 µM | [6] 1.21 µM | [7] 3.02 µM | [9] 4.31 µM | [13] 2.95 µM | [14] 8.37 µM | [15] 8.69 µM
not listed: [11] | [19] | [20]
inactive: all other assays above

CCCCC(CC)COC(=O)c1ccc(O)cc1 (configuration not stated)
inactive: [1] | [2] | [3] | [4] | [5] | [10] | [11] | [18] | [19] | [20]
active: [15] 20.7 µM

CC(=O)Nc1ccc(C(=O)CCl)cc1
active: [2] 2.5 µM | [3] 0.41 µM | [6] 9.37 µM | [7] 9.48 µM | [8] 6.27 µM | [9] 6.53 µM | [10] 2.66 µM | [12] 8.45 µM | [13] 6.13 µM | [14] 2.31 µM
inactive: [1] | [4] | [5] | [17] | [15]

CCCCCCC(CO)CCCC (configuration not stated)
active: [13] 37.6 µM and 31.2 µM
not listed: [17] | [19]
inactive: all other assays above

C1=CC2C3C=CC(C3)C2C1 (configuration not stated)
not listed: [10] | [11] | [17] | [20]
inactive: all other assays above

Cc1c(OCC(F)(F)F)ccnc1CS(=O)c1nc2ccccc2[nH]1 (configuration not stated)
inactive: [1] | [2] | [4] | [5] | [10] | [11]
active: [3] 49.1 µM | [14] 23.7 µM

O=C1CCCC=CCCCCCCCCCC1
inactive: [1] | [2] | [4] | [5] | [10] | [11]
active: [3] 45.7 µM | [14] 66.8 µM | [15] 10.3 µM

[O-]n1ccccc1=S.[O-]n1ccccc1=S.[Zn+2]
active: [2] 0.999 µM
not listed: [6] | [7] | [8] | [9] | [12] | [13] | [15] | [16]
inactive: all other assays above
